For 16 compounds, inhibition results are on record in ChEMBL document CHEMBL1961873, “Compounds: GSK PKIS; Assays: Nanosyn kinase panel” (2012).

“And” between values parts separate entries of the source, which are not always exact repeats. Equal entries are not always repeated.
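Note: each value is a mean percent inhibition of FGFR3.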

The target in this test is Fibroblast growth factor receptor 3 (Homo sapiens) (UniProt P22607). The following applies: at 0.1 µM.
Fibroblast growth factor receptor 3 (Homo sapiens), sequence (P22607 23-806 limits assumed): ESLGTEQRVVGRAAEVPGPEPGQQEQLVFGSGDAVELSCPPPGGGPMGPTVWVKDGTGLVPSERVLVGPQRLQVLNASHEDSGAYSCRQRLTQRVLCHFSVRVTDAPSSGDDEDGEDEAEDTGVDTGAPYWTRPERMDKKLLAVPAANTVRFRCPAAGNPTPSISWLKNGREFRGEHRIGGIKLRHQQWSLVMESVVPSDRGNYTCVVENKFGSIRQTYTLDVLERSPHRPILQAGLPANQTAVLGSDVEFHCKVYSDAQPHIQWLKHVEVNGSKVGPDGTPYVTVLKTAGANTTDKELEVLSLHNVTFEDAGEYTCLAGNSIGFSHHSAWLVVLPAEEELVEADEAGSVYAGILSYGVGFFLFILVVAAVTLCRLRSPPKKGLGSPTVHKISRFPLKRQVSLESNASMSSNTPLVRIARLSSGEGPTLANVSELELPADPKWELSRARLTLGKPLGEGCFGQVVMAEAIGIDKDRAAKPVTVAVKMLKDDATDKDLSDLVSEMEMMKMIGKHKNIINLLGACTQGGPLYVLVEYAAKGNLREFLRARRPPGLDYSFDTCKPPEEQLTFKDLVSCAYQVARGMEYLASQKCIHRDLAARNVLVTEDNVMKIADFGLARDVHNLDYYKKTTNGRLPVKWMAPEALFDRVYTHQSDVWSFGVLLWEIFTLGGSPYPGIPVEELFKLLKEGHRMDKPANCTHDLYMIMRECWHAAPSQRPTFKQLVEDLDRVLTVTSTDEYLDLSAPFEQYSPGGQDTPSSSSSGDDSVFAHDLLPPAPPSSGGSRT
As to `NS(=O)(=O)c1ccc(N/N=C2\C(=O)Nc3ccc(C(=O)NCc4ccncc4)cc32)cc1`, the inhibition was 4.61%.

For the compound `Nc1nccc(-c2c(-c3ccc(F)cc3)ncn2C2CCNCC2)n1`, the inhibition is -3.25% and 3.33%.

With `CCOc1ccc2c(-c3ccnc(Nc4cc(OC)cc(C(F)(F)F)c4)n3)cnn2n1`, the inhibition turned out to be 1.13%.

`CS(=O)(=O)CCNCc1ccc(-c2ccc3ncnc(Nc4ccc(OCc5cccc(C(F)(F)F)c5)cc4)c3c2)o1`: the inhibition turned out to be 9.13%.

In the case of `Fc1ccc(Nc2nccc(-c3c(-c4ccc(C(F)(F)F)cc4)nn4ncccc34)n2)cc1F`, the inhibition is 6.52%.

For `COc1cccc(-n2ncc3c(N/N=C/c4ccc(C(=O)NCCN(C)C)cc4)ncnc32)c1`, the inhibition was 6.47%.

Consider `CCn1c(-c2nonc2N)nc2cncc(C(=O)NCCNC)c21`, for which the inhibition came to 2%.

For the compound `COc1cc(Nc2ncc(-c3ccccc3)o2)cc(OC)c1`, the inhibition is 1.91%.

For the compound `O=C1Nc2ccccc2/C1=C1\CCc2cc(O)ccc21`, the inhibition came out at 10.3%.

As to `CS(=O)(=O)CCNCc1ccc(-c2ccc3ncnc(Nc4ccc(OCc5ccccc5)cc4)c3c2)o1`, the inhibition is 4.56%.

As for `FC(F)(F)CNc1nccc(-c2cnn3ncccc23)n1`, the inhibition stood at 3.73%.

For the compound `Cc1c2ccc(N(C)c3ccnc(Nc4cccc(S(N)(=O)=O)c4)n3)cc2nn1C`, the inhibition was 35.5%.

`CN1CCC(n2cnc(-c3ccc(F)cc3)c2-c2ccnc(NCCO)n2)CC1`: the inhibition amounted to 7.57%.

In the case of `NS(=O)(=O)c1cccc(N/C=C2\C(=O)Nc3ccccc32)c1`, the inhibition was 8.3%.

For `CNC(=O)c1ncccc1Nc1nc(Nc2cc3c(cc2OC)CCCN3C(=O)CN(C)C)nc2[nH]ccc12`, the inhibition is 7.55%.

With `COc1c(C(N)=O)cc(-c2ccc(Cl)cc2)cc1-c1ccc(S(N)(=O)=O)cc1`, the inhibition came to 5.11%.

What is called inhibition is the relative decrease from the control value, in per cent.
